Over roughly 110,000 compounds, “z-score” has its median near -0.1; the highest 2% begin near 2. The sample as a whole holds a higher share of the highest values than the screen did. Activity calls are given as the source filed them.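 The calls were made as follows: active = z-score in the third read window above 3 or below -3; inactive = the rest.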
These compounds were tested against Metabotropic glutamate receptor 8 (Rattus norvegicus) (UniProt P70579) (assay: mGluR8 Gi/Go-coupled signaling modulation – cell-based, rat, thallium flux, HTS, primary screen (AID 488969)). Conditions: HEK293 rat mGluR8, GIRK (G protein-gated inwardly rectifying potassium channel) thallium flux, FluoZin2; at 10 µM; stronger effect = higher value; submaximal glutamate (EC20) added with thallium.
Sequence of Metabotropic glutamate receptor 8 (Rattus norvegicus) (P70579 whole entry, looked up): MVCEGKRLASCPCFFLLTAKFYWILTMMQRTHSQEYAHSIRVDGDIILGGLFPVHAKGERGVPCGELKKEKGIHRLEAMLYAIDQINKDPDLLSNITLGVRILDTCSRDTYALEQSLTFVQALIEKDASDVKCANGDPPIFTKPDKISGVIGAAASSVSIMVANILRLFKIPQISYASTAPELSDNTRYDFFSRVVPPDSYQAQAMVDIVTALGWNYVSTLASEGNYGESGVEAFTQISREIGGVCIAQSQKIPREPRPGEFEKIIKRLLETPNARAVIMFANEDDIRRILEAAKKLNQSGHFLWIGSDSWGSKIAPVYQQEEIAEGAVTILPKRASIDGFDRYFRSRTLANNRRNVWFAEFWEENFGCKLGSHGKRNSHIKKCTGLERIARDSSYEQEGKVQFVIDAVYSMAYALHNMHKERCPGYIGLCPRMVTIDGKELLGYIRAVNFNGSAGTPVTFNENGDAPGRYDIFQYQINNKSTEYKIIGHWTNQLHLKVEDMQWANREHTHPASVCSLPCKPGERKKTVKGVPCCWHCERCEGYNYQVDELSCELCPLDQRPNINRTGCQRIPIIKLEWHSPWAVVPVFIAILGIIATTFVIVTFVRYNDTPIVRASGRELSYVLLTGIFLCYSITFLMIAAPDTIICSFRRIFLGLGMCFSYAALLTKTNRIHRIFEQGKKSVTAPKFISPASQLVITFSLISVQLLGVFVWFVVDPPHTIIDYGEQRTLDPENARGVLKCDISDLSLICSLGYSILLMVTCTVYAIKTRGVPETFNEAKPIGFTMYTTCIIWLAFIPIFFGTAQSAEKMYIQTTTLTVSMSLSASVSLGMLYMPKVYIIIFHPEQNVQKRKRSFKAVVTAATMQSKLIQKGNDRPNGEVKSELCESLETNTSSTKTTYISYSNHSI

Point of comparison: `Cc1ccsc1-c1n[nH]c(=S)n1C1CCCCC1`, z-score 0.261. Against it:
- O=C(Nc1cccc(Cl)c1)Nc1ccc(Cl)cn1 — higher, 0.563
- Cc1ccc(Oc2ncnc3sccc23)cc1 — lower, 0.102
- CC(OC(=O)Cc1coc2cc3c(cc12)CCC3)C(=O)NCc1ccc2c(c1)OCO2 (stereo unspecified) — higher, 0.706
- Cc1ccc2c(CC(=O)NCc3ccc4c(c3)OCO4)coc2c1 — higher, 0.281
- Cc1ccc2c(CC(=O)OC(C)C(=O)NCc3ccc4c(c3)OCO4)coc2c1 (stereo unspecified) — higher, 2.05
- Cc1nc(C(F)(F)F)nc(Nc2ccc(Br)cc2)c1C#N — lower, -0.188
- CCOC(=O)c1[nH]c(C)c(C(=O)N(C)Cc2ccccc2)c1C — higher, 0.89
- CCn1c(SC(C)C(=O)OC)nnc1-c1c[nH]c2ccccc12 (stereo unspecified) — lower, -0.657
- CCc1nnc(NC(=O)CSc2nnc(-c3ccccc3O)n2CC)s1 — lower, -0.195
- CCSc1nnc(NC(=O)CSc2nnc(-c3c[nH]c4ccccc34)n2CC)s1 — lower, -1.46
- CCCSc1nnc(-c2c[nH]c3ccccc23)n1C — higher, 0.341
- Cn1c(-c2ccc(C(C)(C)C)cc2)n[nH]c1=S — higher, 1.92
- CC(C)n1c(-c2ccccc2F)n[nH]c1=S — lower, 0.0711
- S=c1[nH]nc(-c2cccnc2)n1C1CCCCC1 — higher, 0.738
- CC(=N\Nc1ccc(Cl)cc1)/C(=N/O)C(=O)Nc1ccccc1 — lower, 0.0464
- COc1cc(/C=N/O)cc(Br)c1OCC(=O)NCc1ccccc1 — lower, 0.215
- Cc1ccccc1-n1nc(CSc2nc3ccccc3[nH]2)c(-c2ccccc2)c1N — lower, -0.755
- O=C(O)C1(NS(=O)(=O)c2ccc(Cl)cc2)CCCCC1 — lower, -0.168
- COc1ccc(NC(=O)C2CCN(C(=O)c3cccs3)CC2)cc1 — lower, 0.195
- Cc1ccc(-c2nc3cnccn3c2Nc2ccccc2)o1 — lower, -0.467
- Cc1ccc(Nc2c(-c3ccc(C)o3)nc3cnccn23)cc1 — higher, 2.11
- Cc1ccc(-c2nc3cnccn3c2Nc2c(C)cccc2C)o1 — lower, -0.399
- C/C=C/c1ccc(OCCOCCOc2cccc3cccnc23)c(OC)c1 — lower, -0.356
- O=S(=O)(NCc1csc(-c2cccnc2)n1)c1ccc(Cl)s1 — lower, 0.124
- O=S(=O)(NCCc1csc(-c2cccnc2)n1)c1ccc2c(c1)OCCO2 — lower, -0.0667
- O=S(=O)(NCCc1csc(-c2cccnc2)n1)c1ccc(Cl)s1 — higher, 2.22
- COc1ccc(S(=O)(=O)NCc2csc(-c3cccnc3)n2)cc1 — lower, -0.168
- CCc1ccc(S(=O)(=O)NCCc2csc(-c3cccnc3)n2)s1 — lower, -0.459
- O=S(=O)(NCc1csc(-c2cccnc2)n1)c1ccc2c(c1)OCCO2 — higher, 2.01
- Cc1cc(C)n2nc(SCc3cc(=O)n4ccccc4n3)nc2n1 — lower, -0.0377
- CCCCCCCCSc1n[nH]c(N)n1 — lower, 0.0327
- COC(=O)c1cccc(CSc2nnc(C)s2)c1 — lower, -0.565
- COc1ccc([N+](=O)[O-])cc1NC(=O)C(C)Sc1ccc(C)cc1 (stereo unspecified) — lower, -0.545
- COc1cc(C(=O)OCC(=O)c2c[nH]c3ccccc23)ccc1OCC(=O)N1CCOCC1 — lower, 0.0746
- CCn1ncc(Cl)c1C(=O)NC(C)c1ccccc1 (stereo unspecified) — lower, 0.00989
- Clc1cccc(Cl)c1CSc1nnc2ccccn12 — lower, 0.157
- Cc1ccccc1CSc1nnc(NC(=O)C2COc3ccccc3O2)s1 (stereo unspecified) — lower, 0.0129
- C[C@H](C(=O)C=[N+]=[N-])N1C(=O)c2ccccc2C1=O — lower, -0.275
- CCOc1ccc(-c2nnn(CC(=O)NCc3ccco3)n2)cc1 — lower, 0.0502
- O=C(Cn1nnc(-c2ccccc2)n1)NCc1ccco1 — lower, 0.185
- CCCCOc1ccc(-c2nnn(CC(=O)NCc3ccco3)n2)cc1 — higher, 2.02
- COc1ccccc1NC(=O)c1ccc(NC(=O)COC(=O)CC(NC(=O)c2ccccc2Cl)c2ccccc2)cc1 (stereo unspecified) — lower, -0.112
- Cc1cc2n(n1)C(c1cn(-c3ccccc3)nc1C)Nc1ccccc1-2 (stereo unspecified) — lower, -2.98
- O=C(CSc1ccc(-c2ccc(F)cc2)nn1)NCc1ccco1 — lower, -0.746
- CCOC(=O)Cc1csc(NC(=O)c2ccc(NC(C)=O)cc2)n1 — higher, 0.627
- CCOC(=O)Cc1csc(NC(=S)NC(=O)c2ccc(Cl)cc2)n1 — higher, 2.1
- CCOC(=O)Cc1csc(NC(=S)NC(=O)c2ccc([N+](=O)[O-])cc2)n1 — higher, 1.72
- CCOC(=O)Cc1csc(NC(=S)NC(=O)c2cccc([N+](=O)[O-])c2)n1 — higher, 0.802
- CCOC(=O)Cc1csc(NC(=O)c2ccc(OC)c(OC)c2)n1 — lower, 0.0105
- CCOC(=O)Cc1csc(NC(=O)c2ccc(Cl)nc2)n1 — lower, 0.0254
- CCOC(=O)Cc1csc(NC(=O)c2ccncc2)n1 — lower, -0.235
- CCCCC(=O)Nc1ccc(C(=O)Nc2nc(CC(=O)OCC)cs2)cc1 — lower, -0.728
- CCOC(=O)Cc1csc(NC(=O)CC)n1 — higher, 1.77

In the case of `CCOC(=O)C(C)Sc1nnc(-c2c[nH]c3ccccc23)n1C` (stereo unspecified), the z-score is reported as 4.19 (active).
For `CCc1nnc(NC(=O)CSc2nnc(-c3c[nH]c4ccccc34)n2CC)s1`, the z-score was 5.79 (active).
In the case of `CC(C)n1c(-c2ccc(C(C)(C)C)cc2)n[nH]c1=S`, the z-score is reported as 8.21 (active).
For `CC(C)(C)c1ccc(-c2n[nH]c(=S)n2C2CCCC2)cc1`, the z-score was 4.4 (active).
For `CCOC(=O)Cc1csc(NC(=O)Nc2ccccc2)n1`, the z-score was 3.05 (active).
For `CCOC(=O)Cc1csc(NC(=S)NC(=O)c2ccc(C)cc2)n1`, the z-score was 8.13 (active).
`CCOC(=O)Cc1csc(NC(=S)NC(=O)c2ccccc2)n1` was tested, and the z-score was 10.6 (active).

— PubChem BioAssay AID488969 (Vanderbilt High Throughput Screening Facility, 2010)
